# According to PMC7862700, “An all-to-all approach to the identification of sequence-specific readers for epigenetic DNA modifications on cytosine”:
# How the values were obtained:
# Experiment in all cases: DAPPL (digital affinity profiling via proximity ligation, sequencing); 10 mM Tris-HCl pH 7.5, 50 mM NaCl, 1 mM DTT, 4% glycerol, room temperature, 30 min; GST-TFs on glutathione beads, 16-mer random dsDNA library, 0.1% formaldehyde crosslink after washing; high values mean tight binding
# FLI1 = target: T1, FLI1 (Homo sapiens, UniProt Q01543 1-452); settings: protein: recombinant; tags: N-terminal GST; dsDNA, one strand shown
# T1 sequence: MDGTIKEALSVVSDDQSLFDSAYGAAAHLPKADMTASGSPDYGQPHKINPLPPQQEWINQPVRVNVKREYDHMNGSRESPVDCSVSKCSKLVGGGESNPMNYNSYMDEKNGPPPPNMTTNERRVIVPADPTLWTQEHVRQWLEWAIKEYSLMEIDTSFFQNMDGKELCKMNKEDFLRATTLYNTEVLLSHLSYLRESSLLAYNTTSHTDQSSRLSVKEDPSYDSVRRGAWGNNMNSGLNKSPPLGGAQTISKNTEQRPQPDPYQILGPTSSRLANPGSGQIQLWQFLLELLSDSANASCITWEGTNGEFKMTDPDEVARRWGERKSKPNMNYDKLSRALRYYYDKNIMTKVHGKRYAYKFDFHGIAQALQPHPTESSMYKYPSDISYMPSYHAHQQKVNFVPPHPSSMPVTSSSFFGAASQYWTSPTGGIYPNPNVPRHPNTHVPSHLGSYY
# In short: (§1)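 GST fusions of human transcription factors were expressed in yeast and captured with glutathione beads. Once given DNA barcodes and pooled alongside a tag-only sample, they were incubated for 30 min at room temperature with 200 nmole of a random double-stranded 16-mer DNA library in Tris/NaCl/DTT/glycerol buffer, then washed, crosslinked (0.1% formaldehyde), proximity-ligated, PCR-amplified and sequenced on an Illumina NextSeq500. The binding signal of each hexamer is its read frequency for a factor divided by its frequency for the tag-only sample.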
# ELK1 = target: T2, ELK1 (Homo sapiens, UniProt P19419 1-428); settings: protein: recombinant; tags: N-terminal GST; dsDNA, one strand shown
# T2 sequence: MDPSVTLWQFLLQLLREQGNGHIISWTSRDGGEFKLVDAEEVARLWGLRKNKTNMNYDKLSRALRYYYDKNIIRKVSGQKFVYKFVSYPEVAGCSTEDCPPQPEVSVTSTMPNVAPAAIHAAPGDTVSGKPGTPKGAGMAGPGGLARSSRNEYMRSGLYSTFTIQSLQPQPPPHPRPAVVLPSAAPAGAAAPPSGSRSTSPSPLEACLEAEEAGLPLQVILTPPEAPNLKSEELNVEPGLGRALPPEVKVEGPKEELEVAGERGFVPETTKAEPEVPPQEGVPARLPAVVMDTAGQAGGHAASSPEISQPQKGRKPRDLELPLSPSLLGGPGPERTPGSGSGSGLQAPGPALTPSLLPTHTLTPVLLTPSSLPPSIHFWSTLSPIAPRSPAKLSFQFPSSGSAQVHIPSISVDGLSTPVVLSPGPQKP
# In short: as §1
# GABPA = target: T3, GABPA (Homo sapiens, UniProt Q06546 1-454); settings: protein: recombinant; tags: N-terminal GST; dsDNA, one strand shown
# T3 sequence: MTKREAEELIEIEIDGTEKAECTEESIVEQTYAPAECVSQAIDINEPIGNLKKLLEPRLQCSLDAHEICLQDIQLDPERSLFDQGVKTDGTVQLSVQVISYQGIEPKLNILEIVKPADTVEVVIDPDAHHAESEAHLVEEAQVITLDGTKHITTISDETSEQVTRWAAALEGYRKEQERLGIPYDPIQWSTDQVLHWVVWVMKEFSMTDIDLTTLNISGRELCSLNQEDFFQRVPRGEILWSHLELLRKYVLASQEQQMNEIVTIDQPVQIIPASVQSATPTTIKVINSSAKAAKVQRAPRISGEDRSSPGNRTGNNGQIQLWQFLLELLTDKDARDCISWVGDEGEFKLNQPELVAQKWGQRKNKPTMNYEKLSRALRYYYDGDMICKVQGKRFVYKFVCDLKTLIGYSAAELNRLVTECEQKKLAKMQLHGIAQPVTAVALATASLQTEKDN
# In short: as §1
# ERG = target: T4, ERG (Homo sapiens, UniProt P11308 1-479); settings: protein: recombinant; tags: N-terminal GST; dsDNA, one strand shown
# T4 sequence: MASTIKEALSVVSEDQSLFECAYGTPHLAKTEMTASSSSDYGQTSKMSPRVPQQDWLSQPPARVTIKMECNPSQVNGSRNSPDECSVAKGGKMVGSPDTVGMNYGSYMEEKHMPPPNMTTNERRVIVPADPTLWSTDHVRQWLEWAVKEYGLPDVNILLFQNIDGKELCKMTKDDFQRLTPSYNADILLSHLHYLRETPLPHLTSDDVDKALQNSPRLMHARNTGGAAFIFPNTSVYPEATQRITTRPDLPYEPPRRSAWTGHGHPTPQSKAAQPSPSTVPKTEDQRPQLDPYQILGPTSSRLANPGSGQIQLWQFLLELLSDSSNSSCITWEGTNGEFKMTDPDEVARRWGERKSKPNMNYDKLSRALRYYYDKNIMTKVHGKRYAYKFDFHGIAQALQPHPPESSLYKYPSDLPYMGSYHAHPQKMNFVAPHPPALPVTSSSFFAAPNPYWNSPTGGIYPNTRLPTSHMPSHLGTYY
# In short: as §1
# ELF1 = ELF1 (Homo sapiens, UniProt P32519 1-619); settings: protein: recombinant; tags: N-terminal GST; dsDNA, one strand shown
# Sequence of ELF1 (P32519 whole entry): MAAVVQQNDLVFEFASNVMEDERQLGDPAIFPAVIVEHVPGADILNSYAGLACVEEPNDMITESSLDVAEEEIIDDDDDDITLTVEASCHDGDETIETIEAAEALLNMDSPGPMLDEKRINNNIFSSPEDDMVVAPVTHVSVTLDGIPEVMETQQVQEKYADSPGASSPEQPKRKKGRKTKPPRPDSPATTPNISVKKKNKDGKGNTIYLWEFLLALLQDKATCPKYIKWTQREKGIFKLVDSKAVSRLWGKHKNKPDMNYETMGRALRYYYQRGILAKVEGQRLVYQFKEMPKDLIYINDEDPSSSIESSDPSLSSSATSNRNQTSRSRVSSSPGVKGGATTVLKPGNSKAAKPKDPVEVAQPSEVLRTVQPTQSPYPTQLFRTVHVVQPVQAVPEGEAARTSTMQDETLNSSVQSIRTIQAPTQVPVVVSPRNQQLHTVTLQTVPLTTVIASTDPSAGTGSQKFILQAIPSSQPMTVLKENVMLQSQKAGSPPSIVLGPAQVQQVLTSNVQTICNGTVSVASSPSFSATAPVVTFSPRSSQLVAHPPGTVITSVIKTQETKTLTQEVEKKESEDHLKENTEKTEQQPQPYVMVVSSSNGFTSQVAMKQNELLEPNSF
# In short: as §1
# EHF = target: T5, EHF (Homo sapiens, UniProt Q9NZC4 1-300); settings: protein: recombinant; tags: N-terminal GST; dsDNA, one strand shown
# T5 sequence: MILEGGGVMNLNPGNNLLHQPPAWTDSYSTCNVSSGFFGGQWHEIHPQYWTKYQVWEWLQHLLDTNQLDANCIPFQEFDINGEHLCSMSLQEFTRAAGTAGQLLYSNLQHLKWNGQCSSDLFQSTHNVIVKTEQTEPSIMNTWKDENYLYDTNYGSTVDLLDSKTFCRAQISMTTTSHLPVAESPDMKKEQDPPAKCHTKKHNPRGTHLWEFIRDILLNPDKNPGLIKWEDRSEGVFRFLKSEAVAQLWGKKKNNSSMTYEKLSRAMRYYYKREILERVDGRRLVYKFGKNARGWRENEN
# In short: as §1
# SPI1 = SPI1 (Homo sapiens, UniProt P17947 1-270); settings: protein: recombinant; tags: N-terminal GST; dsDNA, one strand shown
# In short: as §1
# SPIB = SPIB (Homo sapiens, UniProt Q01892 1-262); settings: protein: recombinant; tags: N-terminal GST; dsDNA, one strand shown
# Sequence of SPIB (Q01892 whole entry): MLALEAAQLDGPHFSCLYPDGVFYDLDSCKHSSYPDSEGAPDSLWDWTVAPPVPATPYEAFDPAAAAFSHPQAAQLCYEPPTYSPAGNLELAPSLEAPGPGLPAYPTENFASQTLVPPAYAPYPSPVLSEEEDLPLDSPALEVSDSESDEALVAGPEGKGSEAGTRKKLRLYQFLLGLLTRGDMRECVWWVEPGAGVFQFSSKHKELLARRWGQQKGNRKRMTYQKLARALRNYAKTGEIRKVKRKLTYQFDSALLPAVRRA
# In short: as §1
# ELK3 = target: T6, ELK3 (Homo sapiens, UniProt P41970 1-407); settings: protein: recombinant; tags: N-terminal GST; dsDNA, one strand shown
# T6 sequence: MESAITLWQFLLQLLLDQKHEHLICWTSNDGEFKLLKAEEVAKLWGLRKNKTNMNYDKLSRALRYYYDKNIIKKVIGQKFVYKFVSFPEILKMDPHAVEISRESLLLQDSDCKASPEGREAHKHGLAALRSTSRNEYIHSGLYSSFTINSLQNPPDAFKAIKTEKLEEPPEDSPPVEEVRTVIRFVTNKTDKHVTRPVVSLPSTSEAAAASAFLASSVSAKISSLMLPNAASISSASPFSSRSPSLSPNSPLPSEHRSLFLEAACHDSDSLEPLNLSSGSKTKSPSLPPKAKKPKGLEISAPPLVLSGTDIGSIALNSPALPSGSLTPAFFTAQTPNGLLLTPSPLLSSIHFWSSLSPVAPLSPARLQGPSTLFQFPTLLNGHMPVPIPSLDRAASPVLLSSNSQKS
# In short: as §1
# FEV = target: T7, FEV (Homo sapiens, UniProt Q99581 1-238); settings: protein: recombinant; tags: N-terminal GST; dsDNA, one strand shown
# T7 sequence: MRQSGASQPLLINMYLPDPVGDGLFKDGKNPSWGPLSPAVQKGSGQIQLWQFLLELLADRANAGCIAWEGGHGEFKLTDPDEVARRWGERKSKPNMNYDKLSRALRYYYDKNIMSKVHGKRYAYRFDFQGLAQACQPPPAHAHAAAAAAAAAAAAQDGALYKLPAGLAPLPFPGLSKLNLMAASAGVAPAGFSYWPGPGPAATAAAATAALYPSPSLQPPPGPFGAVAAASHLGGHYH
# In short: as §1
# ETV5 = ETV5 (Homo sapiens, UniProt P41161 1-510); settings: protein: recombinant; tags: N-terminal GST; dsDNA, one strand shown
# Sequence of ETV5 (P41161 whole entry): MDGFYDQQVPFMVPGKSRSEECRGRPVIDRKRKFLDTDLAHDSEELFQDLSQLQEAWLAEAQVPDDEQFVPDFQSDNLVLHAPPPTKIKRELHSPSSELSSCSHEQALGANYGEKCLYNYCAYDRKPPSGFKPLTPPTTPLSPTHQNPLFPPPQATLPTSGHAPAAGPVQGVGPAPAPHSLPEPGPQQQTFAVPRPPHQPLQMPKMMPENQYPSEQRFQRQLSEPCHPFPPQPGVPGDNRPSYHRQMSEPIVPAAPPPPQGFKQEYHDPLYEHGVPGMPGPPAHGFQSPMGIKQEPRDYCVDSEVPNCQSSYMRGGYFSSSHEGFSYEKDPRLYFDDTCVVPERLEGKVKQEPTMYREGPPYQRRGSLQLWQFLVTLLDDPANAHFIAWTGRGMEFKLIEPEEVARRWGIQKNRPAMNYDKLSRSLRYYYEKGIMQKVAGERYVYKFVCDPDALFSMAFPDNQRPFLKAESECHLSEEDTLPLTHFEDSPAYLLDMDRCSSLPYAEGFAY
# In short: as §1
# HSF1 = HSF1 (Homo sapiens, UniProt Q00613 1-529); settings: protein: recombinant; tags: N-terminal GST; chain copies: 3; dsDNA, one strand shown
# Sequence of HSF1 (Q00613 whole entry): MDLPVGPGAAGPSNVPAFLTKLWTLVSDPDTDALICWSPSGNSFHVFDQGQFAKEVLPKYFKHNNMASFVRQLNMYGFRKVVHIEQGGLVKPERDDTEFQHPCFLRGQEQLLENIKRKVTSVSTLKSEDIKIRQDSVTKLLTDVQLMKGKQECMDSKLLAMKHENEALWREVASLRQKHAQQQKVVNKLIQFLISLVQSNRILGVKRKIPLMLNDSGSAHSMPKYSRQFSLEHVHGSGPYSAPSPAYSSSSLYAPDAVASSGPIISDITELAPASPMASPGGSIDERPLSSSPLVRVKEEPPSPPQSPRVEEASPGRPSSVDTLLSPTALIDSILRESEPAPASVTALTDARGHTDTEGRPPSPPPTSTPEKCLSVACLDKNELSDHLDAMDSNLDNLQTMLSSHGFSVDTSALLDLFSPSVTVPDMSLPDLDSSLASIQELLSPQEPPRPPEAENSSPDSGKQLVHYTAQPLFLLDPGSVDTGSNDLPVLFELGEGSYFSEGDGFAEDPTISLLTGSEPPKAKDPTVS
# In short: as §1
# SPIC = target: T8, SPIC (Homo sapiens, UniProt Q8N5J4 1-248); settings: protein: recombinant; tags: N-terminal GST; dsDNA, one strand shown
# T8 sequence: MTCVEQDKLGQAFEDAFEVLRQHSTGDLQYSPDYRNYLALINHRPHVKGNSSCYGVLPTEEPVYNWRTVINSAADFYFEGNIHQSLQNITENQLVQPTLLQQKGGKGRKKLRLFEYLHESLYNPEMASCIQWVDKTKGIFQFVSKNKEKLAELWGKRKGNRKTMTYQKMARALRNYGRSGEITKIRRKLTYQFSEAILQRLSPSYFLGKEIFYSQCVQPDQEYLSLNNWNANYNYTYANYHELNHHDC
# In short: as §1
# ELF4 = ELF4 (Homo sapiens, UniProt Q99607 1-663); settings: protein: recombinant; tags: N-terminal GST; dsDNA, one strand shown
# Sequence of ELF4 (Q99607 whole entry): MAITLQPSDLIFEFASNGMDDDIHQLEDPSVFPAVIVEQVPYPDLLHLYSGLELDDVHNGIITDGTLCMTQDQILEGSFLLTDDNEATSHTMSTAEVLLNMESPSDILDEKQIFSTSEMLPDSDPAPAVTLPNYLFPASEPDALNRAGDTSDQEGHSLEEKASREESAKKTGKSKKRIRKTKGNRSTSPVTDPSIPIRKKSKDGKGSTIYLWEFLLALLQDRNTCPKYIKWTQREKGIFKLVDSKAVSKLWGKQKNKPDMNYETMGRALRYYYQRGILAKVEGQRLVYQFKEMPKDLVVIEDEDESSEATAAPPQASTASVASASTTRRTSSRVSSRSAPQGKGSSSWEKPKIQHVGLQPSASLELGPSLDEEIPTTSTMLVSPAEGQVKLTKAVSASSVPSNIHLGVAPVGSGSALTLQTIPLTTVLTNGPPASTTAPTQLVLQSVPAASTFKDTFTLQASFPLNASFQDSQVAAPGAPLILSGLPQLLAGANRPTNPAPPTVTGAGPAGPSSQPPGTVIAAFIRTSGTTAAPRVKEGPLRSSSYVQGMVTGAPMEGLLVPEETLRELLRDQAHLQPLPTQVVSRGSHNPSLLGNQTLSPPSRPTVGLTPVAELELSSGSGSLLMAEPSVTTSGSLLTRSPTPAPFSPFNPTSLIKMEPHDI
# In short: as §1
# ELK4 = target: T9, ELK4 (Homo sapiens, UniProt P28324-2 1-405); settings: protein: recombinant; tags: N-terminal GST; dsDNA, one strand shown
# T9 sequence: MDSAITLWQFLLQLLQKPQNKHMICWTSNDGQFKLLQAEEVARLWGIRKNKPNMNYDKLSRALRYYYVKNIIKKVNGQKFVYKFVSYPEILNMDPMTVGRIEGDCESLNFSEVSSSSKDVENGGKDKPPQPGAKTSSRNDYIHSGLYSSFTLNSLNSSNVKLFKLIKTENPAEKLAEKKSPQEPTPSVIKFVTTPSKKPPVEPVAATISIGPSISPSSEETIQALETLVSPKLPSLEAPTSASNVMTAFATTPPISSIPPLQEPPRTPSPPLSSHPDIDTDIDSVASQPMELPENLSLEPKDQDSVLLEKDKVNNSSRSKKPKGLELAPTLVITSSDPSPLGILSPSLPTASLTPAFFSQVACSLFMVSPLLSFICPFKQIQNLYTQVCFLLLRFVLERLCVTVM
# In short: as §1
# ETV2 = target: T10, ETV2 (Homo sapiens, UniProt O00321 1-342); settings: protein: recombinant; tags: N-terminal GST; dsDNA, one strand shown
# T10 sequence: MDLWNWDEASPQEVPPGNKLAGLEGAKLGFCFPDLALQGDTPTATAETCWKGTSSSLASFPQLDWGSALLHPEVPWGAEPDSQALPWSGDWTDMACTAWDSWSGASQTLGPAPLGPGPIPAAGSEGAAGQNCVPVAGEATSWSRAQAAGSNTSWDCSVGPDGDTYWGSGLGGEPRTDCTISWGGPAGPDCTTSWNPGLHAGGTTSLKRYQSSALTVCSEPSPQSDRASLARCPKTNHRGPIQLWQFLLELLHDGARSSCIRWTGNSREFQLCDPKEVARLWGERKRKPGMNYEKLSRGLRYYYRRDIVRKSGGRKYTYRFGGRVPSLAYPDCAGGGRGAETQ
# In short: as §1
# ELF3 = target: T11, ELF3 (Homo sapiens, UniProt P78545 1-371); settings: protein: recombinant; tags: N-terminal GST; dsDNA, one strand shown
# T11 sequence: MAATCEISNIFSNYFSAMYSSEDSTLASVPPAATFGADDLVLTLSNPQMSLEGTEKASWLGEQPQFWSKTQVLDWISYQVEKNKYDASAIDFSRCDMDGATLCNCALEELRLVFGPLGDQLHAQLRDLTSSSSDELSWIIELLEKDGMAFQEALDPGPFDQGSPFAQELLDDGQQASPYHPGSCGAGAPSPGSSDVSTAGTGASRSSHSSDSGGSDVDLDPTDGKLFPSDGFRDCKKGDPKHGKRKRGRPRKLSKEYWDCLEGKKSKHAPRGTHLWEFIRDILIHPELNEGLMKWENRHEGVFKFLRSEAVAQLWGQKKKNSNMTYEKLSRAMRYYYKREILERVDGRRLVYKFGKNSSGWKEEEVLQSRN
# In short: as §1
# CRX = CRX (Homo sapiens, UniProt O43186 1-299); settings: protein: recombinant; tags: N-terminal GST; dsDNA, one strand shown
# Sequence of CRX (O43186 whole entry): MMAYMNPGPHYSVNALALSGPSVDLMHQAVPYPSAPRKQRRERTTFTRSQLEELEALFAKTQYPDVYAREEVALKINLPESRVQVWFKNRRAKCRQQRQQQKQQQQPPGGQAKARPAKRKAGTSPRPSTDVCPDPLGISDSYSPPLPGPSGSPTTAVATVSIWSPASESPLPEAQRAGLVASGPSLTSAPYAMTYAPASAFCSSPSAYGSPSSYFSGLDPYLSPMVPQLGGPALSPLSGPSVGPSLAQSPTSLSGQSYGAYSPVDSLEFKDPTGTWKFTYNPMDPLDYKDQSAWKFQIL
# In short: as §1
# ETV1 = ETV1 (Homo sapiens, UniProt P50549 1-477); settings: protein: recombinant; tags: N-terminal GST; dsDNA, one strand shown
# Sequence of ETV1 (P50549 whole entry): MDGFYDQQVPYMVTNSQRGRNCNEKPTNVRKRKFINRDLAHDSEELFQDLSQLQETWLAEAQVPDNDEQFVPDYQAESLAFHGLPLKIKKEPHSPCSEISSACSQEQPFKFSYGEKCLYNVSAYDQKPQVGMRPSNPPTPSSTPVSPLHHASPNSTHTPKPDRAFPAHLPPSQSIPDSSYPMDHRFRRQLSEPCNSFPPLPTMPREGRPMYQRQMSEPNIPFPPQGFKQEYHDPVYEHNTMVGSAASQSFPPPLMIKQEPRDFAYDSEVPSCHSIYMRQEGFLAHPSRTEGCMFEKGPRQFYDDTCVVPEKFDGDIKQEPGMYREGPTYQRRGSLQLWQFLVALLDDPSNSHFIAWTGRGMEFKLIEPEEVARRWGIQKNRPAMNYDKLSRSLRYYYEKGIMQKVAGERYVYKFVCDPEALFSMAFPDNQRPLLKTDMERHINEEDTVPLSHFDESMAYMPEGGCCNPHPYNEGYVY
# In short: as §1
sequence,measurement,setting,value
TATCCC,binding signal,FLI1,"1.63 fold enrichment (6-mer frequency, TF over GST control)"
same,binding signal,ELK1,"1.65 fold enrichment (6-mer frequency, TF over GST control)"
same,binding signal,GABPA,"1.53 fold enrichment (6-mer frequency, TF over GST control)"
same,binding signal,ERG,"1.58 fold enrichment (6-mer frequency, TF over GST control)"
same,binding signal,ELF1,"1.57 fold enrichment (6-mer frequency, TF over GST control)"
same,binding signal,EHF,"1.52 fold enrichment (6-mer frequency, TF over GST control)"
same,binding signal,SPI1,"1.36 fold enrichment (6-mer frequency, TF over GST control)"
same,binding signal,SPIB,"1.54 fold enrichment (6-mer frequency, TF over GST control)"
same,binding signal,ELK3,"1.56 fold enrichment (6-mer frequency, TF over GST control)"
same,binding signal,FEV,"1.59 fold enrichment (6-mer frequency, TF over GST control)"
same,binding signal,ETV5,"1.64 fold enrichment (6-mer frequency, TF over GST control)"
same,binding signal,HSF1,"1.61 fold enrichment (6-mer frequency, TF over GST control)"
same,binding signal,SPIC,"1.6 fold enrichment (6-mer frequency, TF over GST control)"
same,binding signal,ELF4,"1.54 fold enrichment (6-mer frequency, TF over GST control)"
same,binding signal,ELK4,"1.64 fold enrichment (6-mer frequency, TF over GST control)"
same,binding signal,ETV2,"1.44 fold enrichment (6-mer frequency, TF over GST control)"
same,binding signal,ELF3,"1.83 fold enrichment (6-mer frequency, TF over GST control)"
same,binding signal,CRX,"2.22 fold enrichment (6-mer frequency, TF over GST control)"
same,binding signal,ETV1,"1.39 fold enrichment (6-mer frequency, TF over GST control)"
